From PubChem BioAssay (Tox21)
Active and inactive are the calls of the source. The call rests on the fitted dose curve.

Test: qHTS assay to identify small molecule agonists of the sonic hedgehog signaling (Shh) pathway (AID 1259368);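 further: NIH/3T3-derived 3T3Gli1-Luc cells carrying a stable Gli1-driven firefly luciferase reporter; nearly all actives have a fitted effect of over 15% in size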
Conditions: NIH/3T3 Gli1-Luc reporter, luciferase, 24 h; series mostly up to 92.4 µM
Source text: National Center for Advancing Translational Sciences [NCATS]
NIH Chemical Genomics Center [NCGC]
U.S. Environmental Protection Agency [EPA]
National Institutes of Environmental Health Sciences [NIEHS]
National Toxicology Program [NTP]
The sonic hedgehog (Shh) pathway is essential for normal embryonic development. Dysregulation of the Shh pathway can cause severe developmental defects in organs. Therefore chemicals that interfere with the pathway are potential developmental toxicants. A cell line designated 3T3Gli1-Luc (DMB/OARSA/CFSAN/FDA, Laurel, MD), a NIH/3T3 derived clone containing stably integrated Gli1-Luc reporter is used to detect chemical interference of the Shh pathway, by changes in the expression of the firefly Luc gene under the control of the Gli1 transcriptional response element. This cell line was used to screen Tox21 libraries for identifying and prioritizing the potential developmental toxicants that interfere Shh pathway.
3T3 Gli1-Luc cells were dispensed at 2,000 per well in 5uL of culture medium into white solid bottom 1536-well plates (Greiner Bio-One, Monroe, NC) using a Multidrop Combi (Thermo Scientific, Waltham, MA) dispenser. The assay plates were incubated at 37 C and 5% CO2 for 4hr, and then 23nL of compounds dissolved in DMSO and positive control were transferred using a Pintool station (Wako, San Diego, CA). The assay plates were incubated at 37C and 5% CO2 for 24hr. For luciferase read, 4uL of Amplite Luciferase reporter gene assay reagent (AAT Bioquest, Inc. Sunnyvale, CA) was added to each well of the assay plates using Flying Reagent Dispenser (FRD, Aurora Discovery, San Diego, CA) and incubated at room temperature for 30min. The luminescence signal was measured using a ViewLux plate reader (Perkin Elmer, Shelton, CT).

| Compound | outcome |
| --- | --- |
| Cc1ccc(N)cc1 | inactive |
| CNC(=O)O/N=C/C(C)(C)S(C)=O (stereo not given) | inactive |
| O=[N+]([O-])c1ccc(Cl)c(Cl)c1 | inactive |
| Cc1ccccc1N | inactive |
| CCOP(=S)(OCC)Oc1cc(C)nc(C(C)C)n1 | inactive |
| CCCOC(=O)c1ccccc1C(=O)OCCC | inactive |
| C/C=C/c1ccc2c(c1)OCO2 | inactive |
| Nc1cc(Cl)cc(Cl)c1 | inactive |
| COc1nc(NC(C)C)nc(NC(C)C)n1 | inactive |
| C[C@H]1C(=O)O[C@@H]2CCN3CC=C(COC(=O)[C@](C)(O)[C@]1(C)O)[C@H]23 | inactive |
| CSc1nnc(C(C)(C)C)c(=O)n1N | inactive |
| COP(=S)(OC)Oc1ccc(SC)c(C)c1 | inactive |
| N#CN=C(N)N | inactive |
| CNC(=O)Oc1cccc2ccccc12 | inactive |
| O=C(O)Cc1ccccc1 | inactive |
| Nc1ncc([N+](=O)[O-])s1 | inactive |
| [N-]=[N+]=CC(=O)OC[C@H](N)C(=O)O | inactive |
| Clc1cnc(Oc2ccc(Oc3ncc(Cl)cc3Cl)cc2)c(Cl)c1 | inactive |
| O=C(O)C1C(C(=O)O)C2(Cl)C(Cl)=C(Cl)C1(Cl)C2(Cl)Cl (stereo not given) | inactive |
| CC(=O)C1CCOC1=O (stereo not given) | inactive |

| Compound | outcome |
| --- | --- |
| COc1cc(-c2ccc(N)c(OC)c2)ccc1N | inactive |
| O=C/C=C/c1ccccc1 | inactive |
| C=C(C)C(=O)OCC(CC)CCCC (stereo not given) | inactive |
| Nc1nc(N)nc(NC2CC2)n1 | inactive |
| CC(=O)/C=C/c1ccccc1 | inactive |
| C=CC(=O)OCC(CC)CCCC (stereo not given) | inactive |
| CN1C(=O)CCS(=O)(=O)C1c1ccc(Cl)cc1 (stereo not given) | inactive |
| O=C(O)CCCc1ccc(N(CCCl)CCCl)cc1 | inactive |
| Nc1ccc([As](=O)(O)O)cc1 | inactive |
| O=C(O)c1cc(Oc2ccc(C(F)(F)F)cc2Cl)ccc1[N+](=O)[O-] | inactive |
| Cc1ccc(N=C=O)cc1N=C=O | inactive |
| FC(F)(F)c1ccc(Cl)cc1 | inactive |
| CN(C)CCC#N | inactive |
| Cc1cc(O)ccc1Cl | inactive |
| Nc1ccc(N)cc1 | inactive |
| OCC(O)CCl (stereo not given) | inactive |
| c1ccc2c(c1)CCCC2 | inactive |
| NNc1ccccc1 | inactive |
| Cc1cccc(N)c1C | inactive |
| CNCC(O)c1ccc(O)cc1 (stereo not given) | inactive |
